Experiment [1] in a line: TOX21_p53_BLA_p2_viability: Viability Assessment in the Tox21 HCT-116 p53 Agonism Beta-lactamase Assay, Phase 2 (AID 2283591).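 Note: actives lower the ATP signal meaning cytotoxicity.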 A digest of the protocol: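 HCT116 p53-bla cells, 4000/well, dosed after 5 h plating (217-fold dilution of DMSO stocks) and incubated 16 h at 37C. Viability taken as cellular ATP by CellTiter-Glo luminescence after 30 min RT; signal loss marks cytotoxicity.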

Experiment [2] addresses Cellular tumor antigen p53 (Homo sapiens) (UniProt P04637). In words: TOX21_p53_BLA_p2_ratio: Tox21 HCT-116 p53 Agonism Beta-lactamase Assay, Ratio, Phase 2 (AID 2283592). In outline:
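Readout: blue/green (460/530 nm) FRET emission ratio after 2 h CCF4-AM loading at room temperature, excitation 405 nm. HCT116 p53 bla cells, 16 h compound exposure at 37C, 5% CO2; agonist direction fitted against DMSO baseline.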

Experiment [3] has the same target. In words: TOX21_p53_BLA_p3_ratio: Tox21 HCT-116 p53 Agonism Beta-lactamase Assay, Ratio, Phase 3 (AID 2283596). In outline:
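Cells were seeded at 4000/well, rested 5 h at 37C, then dosed with DMSO compound solutions (217-fold dilution) for 16 h. CCF4-AM substrate was loaded for 2 h at room temperature, and the 460/530 nm emission ratio was fitted for gain of signal versus DMSO.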

Experiment [4] in a line: TOX21_p53_BLA_p4_viability: Viability Assessment in the Tox21 HCT-116 p53 Agonism Beta-lactamase Assay, Phase 4 (AID 2283597).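 Note: hits lower the luminescence signal meaning cytotoxicity.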 A digest of the protocol:
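ATP content by CellTiter-Glo luminescence, 30 min RT, read after the beta-lactamase ratio step. Cells: HCT116, 4000/well, compound added after 5 h, exposure 16 h at 37C. Signal loss = reduced viability.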

Experiment [5] addresses Cellular tumor antigen p53 (Homo sapiens) (UniProt P04637). In words: TOX21_p53_BLA_p5_ratio: Tox21 HCT-116 p53 Agonism Beta-lactamase Assay, Ratio, Phase 5 (AID 2283599). In outline:
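HCT-116 p53-bla cells (4000/well) plated 5 h, dosed with compound (217-fold DMSO dilution) for 16 h at 37 C; CCF4-AM substrate 2 h at room temperature. Activity is the 460/530 nm emission ratio (405 nm excitation), fitted in gain-of-signal direction versus DMSO.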

Experiment [6] can be described thus: TOX21_p53_BLA_p5_viability: Viability Assessment in the Tox21 HCT-116 p53 Agonism Beta-lactamase Assay, Phase 5 (AID 2283600). A digest of the protocol: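 ATP luminescence (CellTiter-Glo, 30 min, RT) served as the viability read-out, with loss of signal indicating cytotoxicity. Compounds in DMSO were pinned at a 217-fold dilution onto 4000 cells/well and incubated 16 h, 37C.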

For experiment [7], the target named is Cellular tumor antigen p53 (Homo sapiens) (UniProt P04637). In words: TOX21_p53_BLA_p4_ratio: Tox21 HCT-116 p53 Agonism Beta-lactamase Assay, Ratio, Phase 4 (AID 2283601). A digest of the protocol: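 HCT-116 p53 beta-lactamase reporter cells (4000/well) preincubated 5 h, then compound (217-fold dilution of DMSO stock) for 16 h at 37C. CCF4-AM substrate added 2 h at room temperature; 460/530 nm emission ratio fitted upward versus DMSO.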
Sequence of Cellular tumor antigen p53 (Homo sapiens) (P04637 whole entry, looked up): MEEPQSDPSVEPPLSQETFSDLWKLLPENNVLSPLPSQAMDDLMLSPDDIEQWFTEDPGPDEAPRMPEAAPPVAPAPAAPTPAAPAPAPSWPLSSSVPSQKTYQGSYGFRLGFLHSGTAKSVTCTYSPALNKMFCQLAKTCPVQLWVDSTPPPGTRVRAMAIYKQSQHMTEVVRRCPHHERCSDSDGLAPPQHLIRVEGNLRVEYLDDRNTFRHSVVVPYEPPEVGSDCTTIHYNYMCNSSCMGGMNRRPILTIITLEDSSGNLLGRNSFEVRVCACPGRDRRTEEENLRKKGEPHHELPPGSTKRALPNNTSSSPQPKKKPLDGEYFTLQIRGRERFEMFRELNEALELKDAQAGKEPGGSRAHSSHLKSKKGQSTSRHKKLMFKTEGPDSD

The results in this text go back to PubChem BioAssay (EPA / NIEHS).

Results filed as inconclusive are left out. Active and inactive are the calls of the source. Rule for the calls: active = hit-call score of the fitted dose curve at least 0.9, where 1 is the maximum; inconclusive = response in the unintended direction; inactive = score below 0.9.

The AC50 is the midpoint of the concentration-response curve, whichever way the signal moves. On to `CCCCC1C(=O)N(c2ccccc2)N(c2ccc(O)cc2)C1=O` (centres undefined), for which the AC50 in experiment [1] was 19 µM (active); in experiment [2] it was 15.8 µM (active); in experiment [4] it was 17 µM (active); in experiment [5], 15.4 µM (active). Further, the result in experiment [3], in experiment [6] and in experiment [7] was inactive.
Take `CCC(=O)c1ccc(O)cc1`: the call in experiment [1], in experiment [2], in experiment [3], in experiment [4], in experiment [5] and in experiment [6] was inactive.
In the case of `Clc1ccc2n[nH]nc2c1`, the compound was classed as inactive in experiment [1], in experiment [2], in experiment [3], in experiment [4], in experiment [6] and in experiment [7]. In experiment [5], the AC50 was 55.7 µM (active).
In the case of `CNc1ccccc1`, the call in experiment [1], in experiment [2], in experiment [3], in experiment [4], in experiment [5] and in experiment [6] was inactive. Besides, the result in experiment [7] was inactive.
For `O=C(Cn1ccnc1[N+](=O)[O-])NCCO`, the outcome in experiment [1], in experiment [2], in experiment [3], in experiment [4], in experiment [5] and in experiment [6] was inactive. Moreover, the result in experiment [7] was inactive.
As to `CCCCNCCCC`, the compound was called inactive in experiment [1], in experiment [2], in experiment [3], in experiment [4], in experiment [5] and in experiment [6].
In the case of `OC[C@H]1O[C@@H](O[C@H]2[C@H](O)[C@@H](O)C(O)O[C@@H]2CO)[C@H](O)[C@@H](O)[C@@H]1O` (some centres undefined), the compound was classed as inactive in experiment [1], in experiment [2], in experiment [3], in experiment [4], in experiment [5] and in experiment [6].
As to `C=C1CC[C@H](O)C/C1=C/C=C1\CCC[C@]2(C)[C@@H]([C@H](C)CC[C@@H](O)C(C)(C)O)CC[C@@H]12`, the AC50 in experiment [1] was 20.1 µM (active); in experiment [2], 24.5 µM (active); in experiment [3], 26.9 µM (active); in experiment [4], 17.9 µM (active); in experiment [5], 22.5 µM (active); in experiment [6], 17.2 µM (active). Besides, the AC50 in experiment [7] was 21.1 µM (active).
For `CCN(CC)CCOCCOC(=O)C(CC)(CC)c1ccccc1`, the call in experiment [1], in experiment [2], in experiment [3], in experiment [4], in experiment [5] and in experiment [6] was inactive. For the same compound, in experiment [7], the result was inactive.
In the case of `C[C@@H](O)[C@H](N)C(=O)O`, the outcome in experiment [1], in experiment [2], in experiment [3], in experiment [4], in experiment [5] and in experiment [6] was inactive. Besides, in experiment [7], the result was inactive.
In the case of `CCCOC(=O)C(C)O` (centres undefined), the outcome in experiment [1], in experiment [2], in experiment [3], in experiment [4], in experiment [5] and in experiment [6] was inactive. In addition, in experiment [7], the result was inactive.
As to `NS(=O)(=O)c1cc2c(cc1Cl)NC(C1CC3C=CC1C3)NS2(=O)=O` (centres undefined), the compound was classed as inactive in experiment [1], in experiment [2], in experiment [3], in experiment [4], in experiment [5] and in experiment [6]. The result in experiment [7] was inactive.
With `CCN(CC)CCOc1ccc2nc(N(C)C)sc2c1`, the result in experiment [1], in experiment [2], in experiment [3], in experiment [4], in experiment [5] and in experiment [6] was inactive.
With `FC(F)OC(Cl)C(F)(F)F` (centres undefined), the compound was classed as inactive in experiment [1], in experiment [2], in experiment [3], in experiment [4], in experiment [5] and in experiment [6]. Moreover, the result in experiment [7] was inactive.
As to `CC(C)COC(=O)c1ccc(N)cc1`, the outcome in experiment [1], in experiment [2], in experiment [3], in experiment [4], in experiment [5] and in experiment [6] was inactive. Further, the outcome in experiment [7] was inactive.
For the compound `CCc1ccc2c(c1)N(CC(C)CN(C)C)c1ccccc1S2` (centres undefined), the half-maximal activity concentration (AC50) in experiment [1] is 38.7 µM (active); in experiment [4], 36.2 µM (active). Moreover, the result in experiment [2], in experiment [3], in experiment [5], in experiment [6] and in experiment [7] was inactive.
As for `CC1=CC(=O)CC(C)(C)C1=O`, the result in experiment [1], in experiment [2], in experiment [3], in experiment [4], in experiment [5] and in experiment [6] was inactive. Also, the result in experiment [7] was inactive.
As for `O=C(c1cc2ccccc2o1)N1CCN(Cc2ccccc2)CC1`, the outcome in experiment [1], in experiment [2], in experiment [3], in experiment [4], in experiment [5] and in experiment [6] was inactive. The result in experiment [7] was inactive.
Take `CC(=O)O[C@@H]1C(=O)O[C@@H]2[C@H]1OC(=O)[C@@H]2OC(C)=O`: the compound was classed as inactive in experiment [1], in experiment [2], in experiment [3], in experiment [4], in experiment [6] and in experiment [7]. Further, in experiment [5], the AC50 is 36.7 µM (active).
On to `O=C(Nc1ccc(C(=O)O)c(O)c1)c1ccccc1`, for which the compound was classed as inactive in experiment [1], in experiment [2], in experiment [3], in experiment [4], in experiment [5] and in experiment [6]. For the same compound, the result in experiment [7] was inactive.
As for `Cc1cc(C(C)(C)C)c(O)c(C)c1CC1=NCCN1`, the compound was called inactive in experiment [1], in experiment [2], in experiment [3], in experiment [4], in experiment [5] and in experiment [6]. Also, in experiment [7], the result was inactive.
As to `NS(=O)(=O)c1cc2c(cc1Cl)NC=NS2(=O)=O`, the outcome in experiment [1], in experiment [2], in experiment [3], in experiment [4], in experiment [5] and in experiment [6] was inactive. In addition, in experiment [7], the result was inactive.
As for `CCC(=O)O[C@H]1CC[C@H]2[C@@H]3CCc4cc(O)ccc4[C@H]3CC[C@]12C`, the outcome in experiment [1], in experiment [2], in experiment [3], in experiment [5], in experiment [6] and in experiment [7] was inactive. Also, the AC50 in experiment [4] is 37.2 µM (active).
As to `CCc1cccc2c3c([nH]c12)C(CC)(CC(=O)O)OCC3` (centres undefined), the call in experiment [1], in experiment [2], in experiment [3], in experiment [4], in experiment [5] and in experiment [6] was inactive. The outcome in experiment [7] was inactive.
In the case of `Brc1c2ccccc2cc2ccccc12`, the result in experiment [1], in experiment [2], in experiment [3], in experiment [4], in experiment [5] and in experiment [6] was inactive. Besides, in experiment [7], the outcome was inactive.
For the compound `CCOc1ccc2nc3cc(N)ccc3c(N)c2c1`, the compound was called inactive in experiment [1], in experiment [4] and in experiment [6]. The AC50 is 30.3 µM (active) in experiment [2], 36.4 µM (active) in experiment [3], 43.5 µM (active) in experiment [5] and 32.4 µM (active) in experiment [7].
For `CC1(O)CCC(C(C)(C)O)CC1` (centres undefined), the outcome in experiment [1], in experiment [2], in experiment [3], in experiment [4], in experiment [5] and in experiment [6] was inactive. The outcome in experiment [7] was inactive.
On to `CC(=O)N/N=C/c1ccc([N+](=O)[O-])o1`, for which the outcome in experiment [1], in experiment [3] and in experiment [6] was inactive. For the same compound, the AC50 is 42.3 µM (active) in experiment [2], 40.9 µM (active) in experiment [4], 34.9 µM (active) in experiment [5] and 41.3 µM (active) in experiment [7].
As to `CCCCCCCC(=O)CC[C@@H]1[C@@H](C/C=C\CCCC(=O)OC(C)C)[C@@H](O)C[C@H]1O`, the concentration at half-maximal activity (AC50) in experiment [1] is 36.2 µM (active); in experiment [2] it was 43.7 µM (active); in experiment [4], 23 µM (active); in experiment [5], 43 µM (active); in experiment [6] it was 41.9 µM (active); in experiment [7], 43.6 µM (active). Besides, in experiment [3], the outcome was inactive.
